Test results as given in PubChem BioAssay (NCATS).
Inconclusive results are not listed. Calls of active or inactive are those of the source. Unless noted, calls follow the shape of the dose curve; as a rule, active = well fitted curve in the direction sought with a large enough effect; inconclusive = small, poorly fitted or top-dose-only effect, or another doubt; inactive = no such curve, though single readings can be large; an effect the other way counts as inactive or inconclusive.

Experiments:
[1] = Cell Viability - BJ (AID 421; calls by dose curve;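 also: potency is read from the fitted curve at half-maximal effect; cells exposed to compound for 40 hours at 37 °C before readout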); conditions: BJ fibroblast viability, qHTS
In short: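 Cytotoxicity as drop in intracellular ATP (CellTiter-Glo, 20 min RT) after 40 hr compound exposure of BJ fibroblasts at 37 °C. Titrations scaled between DMSO and 100 uM tamoxifen, Hill-fitted for AC50.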

[2] = Cell Viability - Jurkat (AID 426;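 active = dose-dependent loss of cell ATP signal giving a full or clear fitted curve, ranked by lower potency value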; also: potency is read from the fitted curve at half-maximal effect); conditions: qHTS
In short: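 Jurkat (clone E6-1, human T-cell leukemia) cells, 5000/well in complete medium, were exposed to compound for 40 hr at 37 °C. Viability was read as intracellular ATP by CellTiter-Glo luminescence; AC50 came from Hill fits of concentration-response data.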

[3] = Cell Viability - Hek293 (AID 427;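 active = compounds whose dose-response curve shows a full or clear partial loss of cell viability, called from curve shape rather than a numeric limit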;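 also: potency is read from the fitted curve at half-maximal effect; cells exposed to compound for 40 hours at 37 °C before reading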); conditions: qHTS
In short: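 Luminescent ATP content (CellTiter-Glo, 20 min at room temperature) was measured after a 40 hr, 37 °C compound exposure of HEK293 cells. AC50 values came from Hill-equation fits of qHTS concentration-response data normalized to DMSO and 100 uM tamoxifen.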

[4] = Cell Viability - HepG2 (AID 433; calls by dose curve;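 also: potency is read from the fitted curve at half-maximal effect; potency for ATP loss meaning cytotoxicity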); conditions: qHTS
In short: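 Read-out is luciferase-based quantitation of cellular ATP as a measure of viable HepG2 cells after 40 h treatment at 37 °C. Signal decrease is scaled between DMSO-only and 100 uM tamoxifen controls, with AC50 fitted by the Hill equation.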

[5] = Cell Viability - MRC5 (AID 434; calls by dose curve;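 also: potency is read from the fitted curve at half-maximal effect; potency reflects cytotoxicity seen as loss of intracellular ATP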); conditions: MRC5 lung fibroblast viability, qHTS
In short: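 qHTS cytotoxicity in human lung fibroblast MRC5 cells; 40 hr treatment, 37 °C; cellular ATP by luciferase luminescence; DMSO = 0%, 100 uM tamoxifen = 100% inhibition; Hill-fit AC50.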

[6] = Cell Viability - SK-N-SH (AID 435; calls by dose curve;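 also: potency is read from the fitted curve at half-maximal effect; compound exposure lasted 40 h at 37 °C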); conditions: SK-N-SH neuroblastoma cell viability qHTS
In short: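 Luminescent ATP signal served as the viability read-out after 40 hours of compound treatment of human neuroblastoma SK-N-SH cells. Concentration-response data, scaled between DMSO and 100 uM tamoxifen, gave AC50 values by standard Hill modeling.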

[7] = target: Mitogen-activated protein kinase 10 (Mus musculus) (UniProt Q61831); test: JNK3 AlphaScreen Assay (AID 530; active = well fitted curve in either direction with a large enough effect, not every such curve was filed as active;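 also: kinase came from lysate of stimulated human HepG2 cells; signal reports phosphorylation of biotinylated GST-cJun 1-79 at Ser73 with 10 µM ATP; series mostly up to about 57 µM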)
In short: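 Room-temperature AlphaScreen kinase assay; pre-activated HepG2 lysate as JNK3 source, biotin-GST-cJun(1-79) substrate, 10 uM ATP, compound 15 min preincubation.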

[8] = Cell Viability - N2a (AID 540); also: nearly all actives have a fitted effect of over 45% in size
In short: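 Mouse neuroblastoma N2a cells (1500/well) were preincubated 5 hr at 37 °C, then exposed to compounds for 40 hr at 37 °C in complete medium. Viability was read as intracellular ATP by CellTiter-Glo luminescence; AC50 from Hill fits.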

[9] = Cell Viability - HUV-EC-C (AID 542); also: nearly all actives have a fitted effect of over 35% in size
In short: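 HUV-EC-C normal human vascular endothelial cells, 1000 cells/well, pre-incubated 5 hr at 37 °C, then exposed to compounds for 40 hr at 37 °C in complete medium. Viability measured as intracellular ATP by CellTiter-Glo luminescence; AC50 from Hill fits.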

[10] = Cell Viability - H-4-II-E (AID 543); also: nearly all actives have a fitted effect of over 35% in size
In short: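 Rat hepatoma H-4-II-E cells (1500/well) were plated, incubated 5 hr at 37 °C, then exposed to compounds for 40 hr at 37 °C. Cellular ATP was read by CellTiter-Glo luminescence; AC50 came from Hill-equation fits of concentration-response data.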

[11] = Cell Viability - SH-SY5Y (AID 544); also: nearly all actives have a fitted effect of over 55% in size
In short: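 Human neuroblastoma SH-SY5Y cells (1500/well) in complete medium were exposed to compounds for 40 hr at 37 °C; intracellular ATP was then quantified by CellTiter-Glo luminescence after 20 min at room temperature. AC50 came from Hill-equation concentration-response fits.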

[12] = Cell Viability - Renal Proximal Tubule (AID 545); also: nearly all actives have a fitted effect of over 40% in size
In short: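 Luminescent ATP signal (CellTiter-Glo) served as the viability read-out after 40 hr compound exposure of freshly isolated rat proximal tubule cells at 37 °C. Concentration-dependent ATP loss was fitted with the Hill equation to give AC50.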

[13] = Cell Viability - Mesenchymal (AID 546);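 also: cells exposed to compound for 40 hours before reading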
In short: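 AC50 values reflect the drop in intracellular ATP in a human kidney mesenchymal line derived from normal glomeruli. Treatment lasts 40 hr at 37 °C in complete medium, and the signal comes from CellTiter-Glo luminescence.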

[14] = Cellular Toxicity (caspase-3) HepG2 (AID 654);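 also: cells exposed to compound for 16 hours before reading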
In short: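 HepG2 cells (1500/well) in complete medium were treated with compounds for 16 hr at 37 °C. Caspase-3/7 activity was then read as luminescence from peptide-aminoluciferin cleavage. AC50 came from Hill fits, normalized to DMSO and 100 uM tamoxifen.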

[15] = Cellular Toxicity (caspase-3) Jurkat (AID 655);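 also: cells exposed to compound for 16 h at 37 °C before reading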
In short: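 5000 Jurkat cells/well; compound 16 hr, 37 °C; Caspase-Glo 3/7 added, 20 min RT; luminescence read. Norm: DMSO = 0%, tamoxifen 100 uM = 100%. AC50, Hill model.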

[16] = Cellular Toxicity (caspase-3) HUV-EC-C (AID 656)
In short: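 qHTS; HUV-EC-C, 1000 cells/well; 5 hr settle, 16 hr cmpd, 37°C; Caspase-Glo 3/7, 20 min RT; luminescence. Norm: DMSO = 0%, tamoxifen 100 uM = 100%. Hill-fit AC50.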

[17] = Cellular Toxicity (caspase-3) SHSY5Y (AID 657)
In short: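 qHTS, SH-SY5Y, 1500 cells/well, 5 h pre-incubation 37 °C; compound 16 h 37 °C; Caspase-Glo 3/7 1 h RT; luminescence. Norm.: DMSO = 0, 10 uM staurosporine = 100%. Hill fit → AC50.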

[18] = Cellular Toxicity (caspase-3) BJ (AID 658)
In short: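 Readout: Caspase-Glo 3/7 luminescence increase in BJ cells after 16 hr treatment at 37 °C. Staurosporine and tamoxifen served as positive controls; AC50 values came from Hill modelling of data normalized to DMSO and 10 uM staurosporine.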

[19] = Cellular Toxicity (caspase-3) MRC-5 (AID 659)
In short: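 Concentration-dependent caspase 3/7 activation is measured in human normal lung fibroblasts (MRC-5) following 16-hour treatment. AC50 values come from standard Hill-equation modeling of luminescence normalized to DMSO and 10 uM staurosporine.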

[20] = Cellular Toxicity (caspase-3) Mesangial (AID 660);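 also: cells exposed to compound for 16 h before the caspase read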
In short: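 Human renal glomerular mesangial cells (1000/well) were treated with compounds for 16 h at 37 °C in complete medium, then caspase 3/7 activity was read by Caspase-Glo luminescence. Data were normalized to DMSO and 100 uM tamoxifen; AC50 from Hill fits.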

[21] = Cellular Toxicity (caspase-3) SK-N-SH (AID 661)
In short: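 SK-N-SH human neuroblastoma cells (1500/well) were treated with compounds for 16 hr at 37 °C in complete medium; caspase 3/7 activity was read by Caspase-Glo luminescence. AC50 came from Hill fits of data normalized to DMSO and 10 uM staurosporine.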

[22] = Cellular Toxicity (caspase-3) H-4-II-E (AID 663);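 also: cells exposed to compound for 16 hr before readout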
In short: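 Apoptosis induction is scored as increased luminescence from caspase 3/7 substrate cleavage in rat hepatoma H-4-II-E cells exposed to compound for 16 hr. Activity is scaled between DMSO and 100 uM tamoxifen.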

[23] = Cellular Toxicity (caspase-3) Hek293 (AID 664);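 also: cells exposed to compound for 16 h at 37 °C before readout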
In short: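 HEK293 cells were exposed to compounds in complete medium for 16 hr at 37 °C, then caspase-3/7 activity was read by Caspase-Glo 3/7 luminescence after 20 min at room temperature. Data normalized to DMSO and 100 uM tamoxifen; AC50 from Hill fits.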

[24] = Cellular Toxicity (caspase-3) N2a (AID 665);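 also: compound exposure lasted 16 h at 37 °C before readout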
In short: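 Mouse N2a neuroblastoma cells (1500/well) were treated with compounds for 16 h at 37 °C, then caspase-3/7 activity was read by Caspase-Glo luminescence after 1 h at room temperature. Data were normalized to DMSO and 10 uM staurosporine; AC50 from Hill fits.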

[25] = Cellular Toxicity (caspase-3) NIH 3T3 (AID 666);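 also: caspase signal read after 16 h compound exposure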
In short: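 Mouse NIH 3T3 fibroblasts (1000 cells/well) were treated with compound for 16 hr at 37°C in complete medium; caspase-3/7 activity was read by Caspase-Glo luminescence. Normalized to DMSO and 100 uM tamoxifen; AC50 from Hill fits.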

[26] = Cellular Toxicity (caspase-3) Renal Proximal Tubule (AID 667);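 also: cells exposed to compound for 16 hours at 37 °C before detection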
In short: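 AC50 derived by standard Hill fit of concentration-response data, normalized between DMSO basal and 10 uM staurosporine as 100% stimulation. Cells: primary rat kidney proximal tubule, 16 h treatment at 37 °C.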

[27] = target: Cytochrome P450 3A4 (Homo sapiens) (UniProt P08684); test: qHTS Assay for Inhibitors and Substrates of Cytochrome P450 3A4 (AID 884); also: series mostly up to about 57 µM; nearly all actives have a fitted effect of over 50% in size
In short: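 20 nM human CYP3A4 with 25 uM Luciferin-PPXE (at KM) in 200 mM KPO4, preincubated 10 min with compound; NADPH regeneration started a 60 min RT reaction. Luciferin detected by luminescence, normalized to 57 uM ketoconazole as full inhibition.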

[28] = Cell Viability - LYMP2-001 (AID 921); also: series mostly up to about 92 µM; nearly all actives have a fitted effect of over 70% in size
In short: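 Steps: seed 2500 lymphoblastoid cells/well; 5 hr, 37 C; add compound; 24 hr, 37 C; CellTiter-Glo reagent, 30 min room temperature; read luminescence. Concentration-response modeled by Hill equation for AC50.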

[29] = MultiTox-Fluor Cytotoxicity Assay - LYMP1-001 - Dead Cells (AID 946)
In short: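 Cytotoxicity as increased dead-cell protease fluorescence (bis-AAF-R110, 485/520 nm), read 60 min after MultiTox-Fluor reagent. Human lymphoblastoid line exposed 16 h; Hill-fitted AC50, with DMSO as 0% and 15 uM tetraoctylammonium bromide as 100%.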

[30] = MultiTox-Fluor Cytotoxicity Assay - LYMP1-001 - Live Cells (AID 947)
[31] = Cell Viability - LYMP1-002 - Assay at 16 hr (AID 948)
In short: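 Seed 2500 LYMP1-002 cells per well in complete medium and hold 5 hr at 37 C. Add compound across a concentration series and incubate 16 hr at 37 C. Add CellTiter-Glo, wait 30 min at room temperature, read luminescence.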

[32] = MultiTox-Fluor Cytotoxicity Assay - LYMP1-002 - Live Cells (AID 955)
In short: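 Human lymphoblastoid LYMP1-002 cells, 2500/well in complete medium, rested 5 hr at 37 C, then exposed to compounds for 16 hr at 37 C. Live-cell protease cleavage of GF-AFC read by fluorescence (Ex/Em 405/510) after 60 min at room temperature; AC50 from Hill fits.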

[33] = MultiTox-Fluor Cytotoxicity Assay - LYMP1-002 - Dead Cells (AID 960); also: nearly all actives have a fitted effect of over 60% in size
In short: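 Human lymphoblastoid cells (LYMP1-002), 2500/well in complete medium, were exposed to compounds for 16 hr at 37 C. Dead-cell protease activity was read as bis-AAF-R110 fluorescence (Ex/Em 485/520), normalized to DMSO and 15 uM tetraoctylammonium bromide; AC50 from Hill fits.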

[34] = MultiTox-Fluor Cytotoxicity Assay - LYMP1-003 - Dead Cells (AID 961); also: nearly all actives have a fitted effect of over 70% in size
In short: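 Dead-cell protease release, detected as bis-AAF-R110 fluorescence at 485/520 nm, was measured in LYMP1-003 cells after 16 h compound treatment at 37 C. AC50 values came from Hill-modeled qHTS curves normalized to DMSO (0%) and 15 uM tetraoctylammonium bromide (100%).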

[35] = MultiTox-Fluor Cytotoxicity Assay - LYMP1-003 - Live Cells (AID 962);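 also: cytotoxic hits lower the live-cell protease signal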
In short: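 LYMP1-003 human lymphoblastoid cells (2500/well) in complete medium were preincubated 5 hr at 37 C, then exposed to compounds for 16 hr at 37 C. Live-cell protease cleavage of GF-AFC read by fluorescence (Ex/Em 405/510); AC50 from Hill fits.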

[36] = Cell Viability - LYMP1-003 - Assay at 24 hr (AID 963)
In short: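 Human lymphoblastoid LYMP1-003 cells (2500/well) were rested 5 hr at 37 C, then exposed to compounds in complete medium for 24 hr at 37 C. Cellular ATP was quantified by CellTiter-Glo luminescence, and AC50 values came from Hill fits of concentration-response data.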

[37] = Cell Viability - LYMP1-003 - Assay at 40 hr (AID 964); also: series mostly up to about 92 µM; nearly all actives have a fitted effect of over 60% in size
In short: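 Human lymphoblastoid LYMP1-003 cells, 2500/well in complete medium, rested 5 hr at 37 C, then exposed to compounds for 40 hr at 37 C. Viability read as intracellular ATP by CellTiter-Glo luminescence; AC50 from Hill fits of concentration-response data.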

[38] = Cell Viability - LYMP2-003 (AID 965);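 also: cells exposed to compounds for 24 h before reading; nearly all actives have a fitted effect of over 50% in size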
In short: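 Seed 2500 lymphoblastoid cells/well; incubate 5 hr, 37 C; add compounds; incubate 24 hr, 37 C; add CellTiter-Glo, 30 min RT; read luminescence. AC50 from Hill fit.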

Measured: Potency

Sequence of Cytochrome P450 3A4 (Homo sapiens) (P08684 whole entry, looked up): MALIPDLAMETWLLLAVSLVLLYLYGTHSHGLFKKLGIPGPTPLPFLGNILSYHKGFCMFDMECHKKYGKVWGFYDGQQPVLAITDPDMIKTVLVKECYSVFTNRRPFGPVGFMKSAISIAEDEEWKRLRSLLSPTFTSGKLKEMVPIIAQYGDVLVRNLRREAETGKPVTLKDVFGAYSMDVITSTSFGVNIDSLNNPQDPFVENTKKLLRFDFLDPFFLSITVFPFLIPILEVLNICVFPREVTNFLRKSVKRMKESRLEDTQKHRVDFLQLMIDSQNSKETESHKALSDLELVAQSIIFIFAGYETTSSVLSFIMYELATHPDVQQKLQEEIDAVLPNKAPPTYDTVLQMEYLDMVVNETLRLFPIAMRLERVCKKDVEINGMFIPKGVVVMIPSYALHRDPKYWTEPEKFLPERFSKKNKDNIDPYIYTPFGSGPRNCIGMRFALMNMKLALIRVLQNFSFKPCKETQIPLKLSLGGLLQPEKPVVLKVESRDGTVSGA

C[C@@H]1[C@H](O)[C@@H](C)/C=C/C=C/C=C/C=C/C=C/C=C/C=C/[C@H](O[C@@H]2O[C@H](C)[C@@H](O)[C@H](N)[C@@H]2O)C[C@@H]2O[C@](O)(C[C@@H](O)C[C@@H](O)[C@H](O)CC[C@@H](O)C[C@@H](O)CC(=O)O[C@H]1C)C[C@H](O)[C@H]2C(=O)O
inactive: [1] > 92 µM | [2] > 92 µM | [3] > 92 µM | [4] > 92 µM | [5] > 92 µM | [6] > 92 µM | [7] | [8] | [9] | [10] | [11] | [12] | [13] | [14] | [15] | [16] | [17] | [18] | [19] | [20] | [21] | [22] | [23] | [24] | [25] | [26] | [27] | [28] | [29] | [30] | [31] | [32] | [33] | [34] | [35] | [36] | [37] | [38]
